Assay results published in PubChem BioAssay (Tox21).
Values joined by “and” are separate entries in the source; they are usually repeats but may differ in a detail not shown here. Identical values can stand only once. Inconclusive results are not listed. Where a call stands in place of a potency, no number is given. Some structures have more than one record in an assay (separate samples or runs), and their calls can disagree. Active and inactive are the calls of the source. The call rests on the fitted dose curve; in most records, active means well fitted cell-killing curve with a large enough effect in the repeat runs; inconclusive means weak or mixed curves, or effect the other way; inactive means flat fitted curve, though single readings scatter.

experiment: qHTS assay to identify small molecule that activate the aryl hydrocarbon receptor (AhR) signaling pathway - cell viability counter screen (AID 743086); details: HepG2-AhR-luc viability, CellTiter-Fluor, 24 h; series mostly up to 70.3 µM; further: nearly all actives have a fitted effect of over 45% in size
Excerpt: U.S. Tox21 Program National Center for Advancing Translational Sciences [NCATS] NIH Chemical Genomics Center [NCGC] U.S. Environmental Protection Agency [EPA] National Institutes of Environmental Health Sciences [NIEHS] National Toxicology Program [NTP] U.S. Food and Drug Administration [FDA] Tox21 Assay overview: The Aryl hydrocarbon Receptor (AhR), a member of the family of basic helix-loop-helix transcription factors, is crucial to adaptive responses to environmental changes. AhR mediates cellular responses to environmental pollutants such as aromatic hydrocarbons through induction of phase I and II enzymes but also interacts with other nuclear receptor signaling pathways A cell based HepG2-AhR-luc assay (HG2L7.5c1 cell line, developed by Dr. Michael S. Denison, University of California at Davis) was used to assess the activation of AhR. HepG2 (human hepatocellular carcinoma) cells were stably transfected with an Ah receptor-responsive firefly luciferase reporter gene plasmid containing 20 dioxin responsive elements and luciferase reporter gene. Increased luciferase activity can be used to identify the compounds that induce AhR activation. The cytotoxicity of the compounds screened against the HepG2-AhR-luc cell line was tested in parallel by measuring the cell viability using CellTiter-Fluor assay in the same wells.
Tox21 Assay Protocol Summary: 4000 cells in 5 uL/well were dispensed into white wall/solid bottom 1536-well plates using a Multidrop Combi (Thermo Fisher Scientific Inc., Waltham, MA) dispenser. After the assay plates were incubated at 37C for 5 h, 23 nL of compound or DMSO vehicle was transferred to the assay plates by a pintool station (Kalypsys, San Diego, CA). The plates were incubated at 37C for 24 hr. For cell viability measurement, 1 ul/well of CellTiter-Fluor reagent (Promega, Madison, WI) was added into the assay plates using a Flying Reagent Dispenser (FRD) (Aurora Discovery, CA),and then the assay plates were incubated at 37C for 30 min. The fluorescence intensity in the plates was measured using a ViewLux plate reader (PerkinElmer, Shelton, CT), followed by the addition of 4 uL of ONE-Glo Luciferase Assay reagent (Promega) using an FRD (Aurora Discovery). After the assay plates were incubated at room temperature for 30 min, luminescence intensity was measured using a ViewLux plate reader (Perkin Elmer).
Potency means the concentration at half of the fitted maximal effect.

Q: With `c1ccncc1` as the compound, how does the Potency read?
A: inactive

Q: For `Nc1ccc(S(=O)(=O)Nc2cnc3ccccc3n2)cc1`, which Potency is on record?
A: inactive

Q: With `CCCCOCCOCCOCCO` as the compound, how does the Potency read?
A: inactive

Q: Which Potency does the source give for `CN(C)CCN(Cc1cccs1)c1ccccn1` here?
A: inactive

Q: For `O=C(Nc1ccc([N+](=O)[O-])cc1Cl)c1cc(Cl)ccc1O`, which Potency is on record?
A: inactive

Q: With `COc1ccc(OC)c(C(O)CNC(=O)CN)c1` (stereo not given) as the compound, how does the Potency read?
A: inactive

Q: Which Potency does the source give for `CC(C)OB(OC(C)C)OC(C)C` here?
A: inactive

Q: With `O=C(O)c1ccccc1Nc1cccc(C(F)(F)F)c1` as the compound, how does the Potency read?
A: inactive

Q: With `O=c1oc(=O)c2cc3c(=O)oc(=O)c3cc12` as the compound, how does the Potency read?
A: inactive

Q: Which Potency does the source give for `CCCCC/C=C/C=C/C=O` here?
A: inactive

Q: With `COC(=O)Nc1nc2ccc(S(=O)c3ccccc3)cc2[nH]1` (stereo not given) as the compound, how does the Potency read?
A: inactive

Q: For `S=C(NC1CCCCC1)NC1CCCCC1`, which Potency is on record?
A: inactive and 17.2 µM (active)

Q: With `CN(C)C(=N)N=C(N)N` as the compound, how does the Potency read?
A: inactive

Q: For `Cc1c(C(N)=O)cc([N+](=O)[O-])cc1[N+](=O)[O-]`, which Potency is on record?
A: inactive

Q: For `O=C1c2cccc(O)c2C(=O)c2c(O)cccc21`, which Potency is on record?
A: inactive

Q: With `C=C(C)C1CC=C(C)CC1` (stereo not given) as the compound, how does the Potency read?
A: inactive

Q: For `C#C[C@]1(O)CC[C@H]2[C@@H]3CCC4=Cc5oncc5C[C@]4(C)[C@H]3CC[C@@]21C`, which Potency is on record?
A: inactive

Q: For `COC(C)COC(C)COC(C)CO` (stereo not given), which Potency is on record?
A: inactive

Q: Which Potency does the source give for `CCCCOCCOCCO` here?
A: inactive

Q: For `CC(=O)C1(C)CC2=C(CCCC2(C)C)CC1C` (stereo not given), which Potency is on record?
A: inactive

Q: Which Potency does the source give for `CC(=O)Oc1ccccc1C(=O)Nc1ncc([N+](=O)[O-])s1` here?
A: inactive and 17.6 µM (active)

Q: Which Potency does the source give for `Clc1nc(Cl)c(Cl)c(Cl)c1Cl` here?
A: inactive

Q: Which Potency does the source give for `CCC(C)(O)CCCC(C)C` (stereo not given) here?
A: inactive

Q: Which Potency does the source give for `CCCC(=O)O` here?
A: inactive

Q: With `CCOC(=O)C(C#N)=C(c1ccccc1)c1ccccc1` as the compound, how does the Potency read?
A: inactive

Q: With `CN(C)CCC=C1c2ccccc2CCc2ccccc21` as the compound, how does the Potency read?
A: 48.6 µM (active)

Q: With `C=CC(C)(CCC=C(C)C)OC(C)=O` (stereo not given) as the compound, how does the Potency read?
A: inactive

Q: With `O=C(c1ccccc1)c1ccc(O)cc1O` as the compound, how does the Potency read?
A: inactive

Q: Which Potency does the source give for `CN(C)c1nc(N(C)C)nc(N(C)C)n1` here?
A: inactive

Q: For `O=C(c1ccc(OCCN2CCCCC2)cc1)c1c(-c2ccc(O)cc2)sc2cc(O)ccc12`, which Potency is on record?
A: 21.1 µM (active) and 21.7 µM (active) and 19.3 µM (active)

Q: For `C#C[C@]1(O)CC[C@H]2[C@@H]3CCc4cc(OC)ccc4[C@H]3CC[C@@]21C`, which Potency is on record?
A: inactive

Q: With `CCC(C)OC(=O)c1ccc(O)cc1` (stereo not given) as the compound, how does the Potency read?
A: inactive

Q: Which Potency does the source give for `Nc1ncnc2nc[nH]c12` here?
A: inactive

Q: For `O=C1OC2(c3cc(Br)c(O)c(Br)c3Oc3c2cc(Br)c(O)c3Br)c2c(Cl)c(Cl)c(Cl)c(Cl)c21`, which Potency is on record?
A: 9.7 µM (active) and 5.88 µM (active)

Q: Which Potency does the source give for `CCOCCOCCO` here?
A: inactive

Q: For `C[Si](C)(C)O[Si](C)(C)C`, which Potency is on record?
A: inactive

Q: For `CCCCCCCCCCCO`, which Potency is on record?
A: inactive

Q: For `CCC(C)CO` (stereo not given), which Potency is on record?
A: inactive

Q: With `CC(C)OC(=O)C(C)(C)Oc1ccc(C(=O)c2ccc(Cl)cc2)cc1` as the compound, how does the Potency read?
A: inactive

Q: Which Potency does the source give for `OCCO` here?
A: inactive
